From PubChem BioAssay AID1159580 (chemical genetic matrix, 2015)
Several values for one entry are separate records, joined by “and”; a condition that tells them apart may be missing. Identical values can stand only once. The campaign covered roughly 5,500 compounds. About 2,000 (36%) were called active. About 18% were inconclusive and are not listed. Rule as the data show it: active = normalized growth mostly below about 0.91 (no sharp cut-off); inconclusive = no clear call, values can overlap the other calls; inactive = mostly above about 0.92. Some of the results follow.

Experiment: chemical genetic growth profiling, strain panel (AID 1159580);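 also: tested at 20 µM; growth read once vehicle control cultures reached saturation at 30 °C; 1 = growth at the plate median or of vehicle wells; lower values mean less growth of the strain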
Details: S. cerevisiae deletion strains, growth OD

Measured: normalized growth

CN(C)CCC=C1c2ccccc2C=Cc2ccccc21
active: locus YAL021C, strain ccr4, stronger effect = lower value 0.893 | locus YAL026C, strain drs2, stronger effect = lower value 0.901 | locus YDR137W, strain rgp1, stronger effect = lower value 1.18 [resistant]
inactive: locus YAL013W, strain DEP1, stronger effect = lower value 0.995 | locus YAL030W, strain snc1, stronger effect = lower value 0.982 | locus YAL040C, strain CLN3, stronger effect = lower value 1.07 | locus YBL061C, strain skt5, stronger effect = lower value 0.995 | locus YBR009C, strain hhf1, stronger effect = lower value 0.99 | locus YBR021W, strain FUR4, stronger effect = lower value 0.958 | locus YBR023C, strain chs3, stronger effect = lower value 0.978 | locus YBR171W, strain sec66, stronger effect = lower value 1 | locus YBR229C, strain ROT2, stronger effect = lower value 0.995 | locus YBR231C, strain swc5, stronger effect = lower value 0.997 | locus YBR279W, strain paf1, stronger effect = lower value 0.979 | locus YCL011C, strain gbp2, stronger effect = lower value 0.984 | locus YCL016C, strain dcc1, stronger effect = lower value 0.954 | locus YCL029C, strain bik1, stronger effect = lower value 1 | locus YCL061C, strain MRC1 (second series), stronger effect = lower value 0.999 | locus YCL061C, strain MRC1, stronger effect = lower value 0.992 | locus YCL069W, strain vba3, stronger effect = lower value 0.993 | locus YCR088W, strain abp1, stronger effect = lower value 0.998 | locus YDL005C, strain med2, stronger effect = lower value 0.991 | locus YDL035C, strain GPR1, stronger effect = lower value 0.954 | locus YDL040C, strain nat1, stronger effect = lower value 0.967 | locus YDL074C, strain BRE1, stronger effect = lower value 0.956 | locus YDL101C, strain DUN1, stronger effect = lower value 1.02 | locus YDL134C, strain PPH21, stronger effect = lower value 0.996 | locus YDL185W, strain tfp1, stronger effect = lower value 0.949 | locus YDL192W, strain arf1, stronger effect = lower value 0.988 | locus YDR001C, strain nth1, stronger effect = lower value 0.983 | locus YDR069C, strain doa4, stronger effect = lower value 0.918 | locus YDR101C, strain arx1, stronger effect = lower value 1.05 | locus YDR150W, strain NUM1, stronger effect = lower value 0.987 | locus YDR159W, strain sac3, stronger effect = lower value 1 | locus YDR162C, strain NBP2, stronger effect = lower value 0.95 | locus YDR195W, strain ref2 1.05 | locus YDR297W, strain sur2, stronger effect = lower value 0.971 | locus YDR318W, strain mcm21, stronger effect = lower value 0.982 | locus YDR334W, strain swr1, stronger effect = lower value 0.958 | locus YDR335W, strain msn5, stronger effect = lower value 0.969 | locus YDR388W, stronger effect = lower value 0.959 | locus YDR392W, strain spt3, stronger effect = lower value 0.988 | locus YDR502C, strain sam2, stronger effect = lower value 0.996 | locus YEL003W, strain gim4, stronger effect = lower value 0.987 | locus YEL037C, strain rad23, stronger effect = lower value 1 | locus YEL061C, strain CIN8 (second series), stronger effect = lower value 0.982 | locus YEL061C, strain CIN8, stronger effect = lower value 0.99 | locus YER002W, strain NOP16, stronger effect = lower value 1.04 | locus YER015W, strain faa2, stronger effect = lower value 0.969 | locus YER016W, strain bim1, stronger effect = lower value 0.998 | locus YER110C, stronger effect = lower value 0.984 | locus YER111C, strain swi4, stronger effect = lower value 0.993 | locus YER155C, strain BEM2 (second series), stronger effect = lower value 0.967 | locus YER155C, strain BEM2, stronger effect = lower value 1.02 | locus YER167W, strain BCK2, stronger effect = lower value 0.999 | locus YFR010W, strain ubp6, stronger effect = lower value 0.95 | locus YGL078C, strain dbp3, stronger effect = lower value 0.985 | locus YGL086W, strain mad1, stronger effect = lower value 1.01 | locus YGL167C, strain pmr1, stronger effect = lower value 0.976 | locus YGL173C, strain kem1, stronger effect = lower value 1 | locus YGL227W, strain vid30, stronger effect = lower value 0.97 | locus YGL240W, strain doc1, stronger effect = lower value 1.02 | locus YGL248W, strain PDE1, stronger effect = lower value 0.998 | locus YGL253W, strain hxk2, stronger effect = lower value 0.988 | locus YGR135W, strain pre9, stronger effect = lower value 0.919 | locus YGR252W, strain gcn5, stronger effect = lower value 0.904 | locus YHR013C, strain ard1, stronger effect = lower value 0.945 | locus YHR027C, strain rpn1, stronger effect = lower value 0.953 | locus YHR030C, strain SLT2, stronger effect = lower value 0.983 and 1.01 | locus YHR079C, strain IRE1 (second series), stronger effect = lower value 0.984 | locus YHR079C, strain IRE1, stronger effect = lower value 1.02 | locus YHR094C, strain hxt1, stronger effect = lower value 0.99 | locus YHR129C, strain ARP1, stronger effect = lower value 0.993 | locus YHR142W, strain chs7, stronger effect = lower value 0.959 | locus YHR200W, strain rpn10, stronger effect = lower value 0.998 | locus YIL066C, strain RNR3, stronger effect = lower value 0.974 | locus YIL073C, strain SPO22, stronger effect = lower value 0.94 | locus YIL125W, strain kgd1, stronger effect = lower value 1.02 | locus YIR030C, strain dcg1, stronger effect = lower value 0.988 | locus YJL092W, strain hpr5, stronger effect = lower value 0.98 | locus YJL095W, strain BCK1 (second series), stronger effect = lower value 0.98 | locus YJL095W, strain BCK1, stronger effect = lower value 0.903 and 1.02 | locus YJL115W, strain asf1, stronger effect = lower value 0.951 | locus YJL129C, strain trk1, stronger effect = lower value 1.01 | locus YJL134W, strain LCB3, stronger effect = lower value 0.988 | locus YJL154C, strain vps35, stronger effect = lower value 0.979 | locus YJL164C, strain tpk1, stronger effect = lower value 0.998 | locus YJL166W, strain qcr8, stronger effect = lower value 0.996 | locus YJL187C, strain SWE1 (second series), stronger effect = lower value 1.01 | locus YJR043C, strain POL32, stronger effect = lower value 1.04 | locus YJR066W, strain TOR1, stronger effect = lower value 0.956 | locus YJR075W, strain HOC1, stronger effect = lower value 0.982
